From PubChem BioAssay
CYP2C9 act – human CYP2C9 activators, primary screen, biochemical, luminescence; AID 1024, 2008; Cytochrome P450 2C9 (Homo sapiens), P11712; 96,000 tested, 1.4% active; recombinant CYP2C9, luciferin-H conversion; active compounds read high; factor 1 = untreated enzyme, 0 = blocked; activation factor at 5 µM;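 active = activation factor of 2 or more for CYP2C9 at a 5 µM dose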;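 also: 0 = sulfaphenazole-blocked wells and 1 = vehicle-only wells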
Target sequence (P11712 whole entry, looked up): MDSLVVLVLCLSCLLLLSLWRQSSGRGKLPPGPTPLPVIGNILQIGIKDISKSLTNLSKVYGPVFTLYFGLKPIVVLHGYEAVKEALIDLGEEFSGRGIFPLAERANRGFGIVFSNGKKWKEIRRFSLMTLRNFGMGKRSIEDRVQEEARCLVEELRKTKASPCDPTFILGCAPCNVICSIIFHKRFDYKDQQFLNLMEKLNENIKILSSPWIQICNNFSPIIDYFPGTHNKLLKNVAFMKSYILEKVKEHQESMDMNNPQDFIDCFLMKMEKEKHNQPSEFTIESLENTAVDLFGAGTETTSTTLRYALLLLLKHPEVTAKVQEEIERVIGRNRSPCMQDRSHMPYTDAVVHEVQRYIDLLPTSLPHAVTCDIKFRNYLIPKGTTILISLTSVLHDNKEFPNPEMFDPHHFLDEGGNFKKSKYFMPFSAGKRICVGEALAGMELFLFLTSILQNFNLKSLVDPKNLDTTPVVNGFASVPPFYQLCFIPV
CYP2C19 inh – blockers of cytochrome P450 2C19 activity – biochemical, luminescence, ADME assay, primary screen; CYP2C19 Supersomes, luciferin-H EGE luminescence, 30 min; inhibition, % at 5 µM; AID 778, 2007; 96,000 tested, 21% active;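 active = CYP2C19 inhibition above a set limit at 5 µM in the primary screen, cut at about 50% in these data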;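 also: plate controls were negative control wells for no effect and 2.5 mM tranylcypromine positive control for full effect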
CYP2C9 inh – blockers of cytochrome P450 2C9 activity – biochemical, luminescence, ADME assay, primary screen. P11712. CYP2C9 Supersomes, luciferin-H conversion. inhibition, % at 5 µM. 96,000 tested, 20% active. AID 777, 2007;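 active = blocking of liver enzyme CYP2C9 beyond about 50% at 5 µM, limit read from the data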
CYP2C19 activ – human CYP2C19 activators, primary screen, biochemical, luminescence; activation factor at 5 µM; 96,000 tested, under 10 active; AID 1025, 2008; recombinant CYP2C19, luciferin-H EGE luminescence; active compounds read high; 0 = fully inhibited enzyme, 1 = untreated enzyme;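 active = activation factor of at least 2 at 5 µM in the primary screen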;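 also: 0 = wells with 2.5 mM tranylcypromine and 1 = vehicle-only wells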
* marks the source's active call; other numbers are inactive results. Sampled rows, rich in hits. Any-hit rate of the full collection: about 31%.

SMILES	CYP2C9 act	CYP2C19 inh	CYP2C9 inh	CYP2C19 activ
COc1cc(C(=O)N2c3ccccc3CC2C)cc(OC)c1OC (stereo not given)	0.8	25	23	0.8
CCOC(=O)c1ccc(NC(=O)CCc2nc(-c3ccccc3Cl)no2)cc1	0	25	96*	0.8
COc1cc(OC)cc(-c2nc3ccccc3s2)c1	0.8	2	19	1
CCCCOc1ccc(C2CC(=O)NC2=O)cc1 (stereo not given)	1	44	2	0.6
COc1ccc(CN2c3cc(S(=O)(=O)N4CCOCC4)ccc3N3CCCC32)cc1 (stereo not given)	0.9	0	10	1
O=c1[nH]c(CN2CCC(c3nc4ccccc4s3)CC2)nc2sc3c(c12)CCC3	1	0	4	1
COc1ccc2[nH]c(C)c(C(=O)CN3CCc4cc(OC)c(OC)cc4C3)c2c1	0.6	6	42	0.9
COc1ccc(N(CC(O)CN2C(=O)NC(C)(C)C2=O)S(=O)(=O)c2ccccc2)cc1 (stereo not given)	0.7	49	26	0.5
C=CCOc1ccc(/C(CC)=N/O)c(OC)c1	1	6	0	0.9
CCCSc1nc(N2CCCC2)c2c(c1C#N)CC(C)(C)OC2	0.1	57*	94*	0.4
Cn1c(=O)n(C)c2cc(S(=O)(=O)NCCc3ccccc3)ccc21	0.9	35	5	0.6
Oc1ccccc1/C=N/n1cnnc1	0.9	-4	12	1
O=S(=O)(NC1CCCC1)c1cccc(-c2nnc(-c3ccccc3)o2)c1	0.1	34	87*	0.7
Fc1ccccc1COc1cccc(/C=N/n2cnnc2)c1	0.3	99*	68*	0
O=C(O)COc1ccc2c(c1)OCCO2	1.1	-7	-10	1.1
COc1ccc(C(=O)NC(=S)Nc2nc(C)c(C(=O)N(C)C)s2)cc1	0.4	-2	63*	1
COc1ccc2c(c1)c1nnc(SCC(=O)N3C(C)CCCC3C)nc1n2C (stereo not given)	0.3	49	66*	0.5
Clc1ccccc1Cn1nnc2c(Nc3ccccc3)ncnc21	1.2	8	-22	0.9
O=C(Oc1ccc(Cl)c2cccnc12)c1ccco1	0.8	53*	24	0.5
COc1ccc(C(=O)/C=C/c2cn(CN3CCN(C)CC3)c3ccccc23)cc1	0.3	67*	68*	0.3
Cc1ccc2nc(NC(=O)C(NS(=O)(=O)c3cccc4nsnc34)C(C)C)sc2c1 (stereo not given)	0.2	23	77*	0.8
N=c1ccn(Cc2ccc(Cl)c(Cl)c2)cc1	1	-3	3	1
CCCS(=O)(=O)N1CCC(C(=O)NCCCOCC)CC1	0.9	1	8	1
COc1cccc(Nc2ncnc3ccccc23)c1	0.5	42	50	0.6
COCCNC(=O)c1ccccc1-c1nc(-c2ccccc2OC)no1	0.8	11	19	0.9
SMILES	CYP2C9 act	CYP2C19 inh	CYP2C9 inh	CYP2C19 activ
Clc1ccc(CSc2nnc(Cn3cnc4ccccc43)o2)cc1	0.3	45	67*	0.5
O=C(CCC1CCCC1)N1CCN(C(=O)COc2ccccc2)CC1	1	-5	-3	1.1
CN(CC1CCCO1)S(=O)(=O)c1ccc(C(=O)Nc2nc(-c3ccccn3)cs2)cc1 (stereo not given)	0.7	13	26	0.9
C=CCn1cnc2c(NCc3ccccc3)ncnc21	0.7	70*	28	0.3
Cc1cc(C)c(C#N)c(SCS(=O)Cc2ccccc2)n1 (stereo not given)	0.8	68*	23	0.3
Cc1cccn2c(=O)c(/C=N/O)c(N3CCCCC3)nc12	1	-16	-4	1.2
CCSCCOC(=O)C1=C(C)NC2=C(C(=O)CCC2)C1c1coc2ccccc2c1=O (stereo not given)	0.5	17	52*	0.8
O=C(CSc1nc2ccccc2[nH]1)c1ccco1	0.6	65*	39	0.3
O=C(CSc1ncccn1)NCc1ccc(F)cc1	1.1	26	-6	0.7
Cc1ccc(-c2ccc(OCC(=O)N3CCOCC3)cc2)cc1	0.7	8	28	0.9
COc1ccc(OC)c(S(=O)(=O)NCc2csc(-c3ccccc3)n2)c1	0.6	62*	37	0.4
COC(=O)c1sc(NC(=O)COc2ccc(C)cc2)nc1C	0.4	34	60*	0.7
O=C(N1CCOCC1)N1CCN(S(=O)(=O)c2ccccc2)C1	1.1	15	-10	0.8
Cc1ccc(-n2nnnc2SCC(=O)NCCC2=CCCCC2)c(C)c1	0.2	71*	80*	0.3
Cc1noc(C)c1C(=O)NCc1ccccc1	1.1	18	-15	0.8
Cc1ccc(/C(CSc2nccn2-c2ncc(C(F)(F)F)cc2Cl)=N\O)cc1	0.5	56*	52*	0.4
O=C(NC(=S)Nc1nc2c(s1)CSc1ccccc1-2)c1ccccc1	0.7	12	29	0.9
CCS(=O)(=O)N1CCCC(C(=O)NC2CCCC2)C1 (stereo not given)	0.9	21	5	0.8
O=C(NCCCc1ccccc1)c1ccncc1	0.1	98*	93*	0
CCOc1ccccc1NC(=O)CSc1ccccc1	3.6*	51*	-257	0.5
CCC(Sc1nc(N)c(NC(=O)c2ccc(OC)c(OC)c2)c(=O)[nH]1)C(=O)OC (stereo not given)	1.1	-14	-10	1.1
COc1ccc(-c2c(C)n([O-])c3c([n+]2=O)CCC3)cc1OC	1.2	-12	-20	1.1
COc1ccc(-c2occ(C(=O)O)c2C(=O)O)cc1	1.1	3	-14	1
CCOC(=O)N1CCN(C(=O)CN(c2ccc(Oc3ccccc3)cc2)S(C)(=O)=O)CC1	0.1	70*	86*	0.3
CC(Oc1ccc(C(C)(C)C)cc1)c1ccnc2nc(/N=C/N(C)C)nn12 (stereo not given)	0.9	6	13	0.9
CCOC(=O)N1CCC(NC(=O)CCC(=O)N2CC(C)Oc3ccc(Cl)cc32)CC1 (stereo not given)	0.5	41	46	0.6
c1coc(-c2nnc3sc(Cc4cccs4)nn23)c1	0.5	69*	55*	0.3
C=C(C)c1cccc(C(C)(C)NC(=O)Nn2cnnc2)c1	0.5	73*	50*	0.3
O=C(CCN1c2ccccc2Sc2ccccc21)OCC(=O)N1CCN(C(=O)c2ccco2)CC1	0.5	19	50	0.8
